Measured values taken from PubChem BioAssay AID624169 (The Scripps Research Institute Molecular Screening Center, 2012).
Among all 360,000 compounds or so, about 2,400 (0.67%) were called active. Many of the other results were omitted from the sample, so actives are more common in it than they were. Values without a mark were called inactive.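 The calls were made as follows: active = activation above a run cutoff, the mean activation of all tested compounds plus 3 SD (cut at about 14% in these data); inactive = the rest.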

Each molecule was assayed against 5-hydroxytryptamine receptor 2A (Mus musculus) (UniProt P35363) (assay: activation of mouse 5-HT2A receptor – cell-based, luminescence, primary screen (AID 624169;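 also: 0% = plate median of compound wells and 100% = 30 µM serotonin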)). Conditions: CHO-K1 mHTR2A beta-arrestin complementation, at 7.6 µM, active compounds read high, percent of 30 µM serotonin response.
Sequence of 5-hydroxytryptamine receptor 2A (Mus musculus) (P35363 whole entry, looked up): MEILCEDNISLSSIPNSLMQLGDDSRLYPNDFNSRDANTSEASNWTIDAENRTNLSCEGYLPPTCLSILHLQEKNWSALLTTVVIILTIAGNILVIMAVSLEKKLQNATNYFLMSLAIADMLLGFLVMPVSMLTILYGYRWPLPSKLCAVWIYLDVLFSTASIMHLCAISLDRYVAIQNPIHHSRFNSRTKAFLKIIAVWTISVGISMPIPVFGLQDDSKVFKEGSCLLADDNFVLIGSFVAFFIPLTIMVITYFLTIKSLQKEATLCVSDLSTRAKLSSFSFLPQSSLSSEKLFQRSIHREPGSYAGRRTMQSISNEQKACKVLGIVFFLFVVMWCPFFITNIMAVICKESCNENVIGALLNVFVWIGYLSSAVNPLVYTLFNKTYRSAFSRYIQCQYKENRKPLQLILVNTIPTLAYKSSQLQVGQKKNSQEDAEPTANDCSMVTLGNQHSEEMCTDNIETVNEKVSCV
`CCC(C)c1ccc(O)c(/C=N/O)c1` (stereo unspecified) gave an activation of -3.25%. Molecule `CC(C)Cc1oc(C(=O)O)cc1CN` has an activation of -1.78%. For `CC(C)Oc1ccc(Cc2n[nH]c(=S)n2Cc2ccccc2)cc1Cl`, the activation was 0.66%. `CC(=O)Oc1ccc2c(=O)oc(-c3ccc([N+](=O)[O-])cc3)nc2c1` gave an activation of 6.81%. `CCCCN1CC(N2CCN(Cc3cccc(C)c3)CC2)CS1(=O)=O` (stereo unspecified) showed an activation of 12.1%. Work on `CCOCCCN1C(=O)C2C(C(=O)Nc3ccc(OCC)cc3)C3C=CC2(O3)C1C(=O)NC1CCCCC1` (stereo unspecified) yielded an activation of 6.26%. With `C=CCn1c(CCNC(=O)c2cccs2)n[nH]c1=S` the activation was 4%. In the case of `O=C(Nc1ccc2c(c1)[C@@H]1C[C@@H](CC(=O)N3CCCCC3)O[C@@H](CO)[C@@H]1O2)NC1CCCCC1`, the activation was 15.4% (active). With `FC(F)(F)COc1nc(N2CCCCC2)nc(N2CCNCC2)n1` the activation was 25.4% (active). Molecule `CCCCn1c(N)c(N(CC(C)C)C(=O)CN(C)S(=O)(=O)c2ccc(F)cc2)c(=O)[nH]c1=O` has an activation of 2.45%. `CCCCNc1c(-c2cccc(Sc3ccc(OC)cc3)c2)nc2ccccn12` was tested, and the activation was 23.6% (active). Work on `CCNC(=O)c1cc2c(c(-c3cccc(-c4cncnc4)c3)n1)[C@H](CCO)N(C(C)=O)C2` yielded an activation of -0.81%. Molecule `Cc1cc(C)cc(C(=O)N(CCc2ccccc2)C2=CC3CCC(C2)N3C)c1` (stereo unspecified) has an activation of -10.4%. `Cc1cc(C)n(-c2ccc(NC(=O)C3CCCCN3C(=O)c3cccs3)cc2)n1` (stereo unspecified) showed an activation of -0.84%. In the case of `CC(=O)N1CCN(C(=O)c2cc(-c3ccc(Cl)s3)nc3ccccc23)CC1`, the activation was -0.1%. For `O=C(NCc1ccccc1)c1ccc(CNc2c(N3CCCC3)c(=O)c2=O)cc1`, the activation was -2.51%. Molecule `CCOC(=O)N1CCN(C(=O)C[C@@H]2C[C@@]3(C(=O)OC)CCCCC=C3N(CCC3=CCCCC3)C2=O)CC1` has an activation of -5.86%. Work on `Fc1cccc(Cl)c1COc1ccc(-c2nnco2)cc1` yielded an activation of 0.11%. Work on `O=[N+]([O-])c1ccc2oc(-c3cccc(O)c3)nc2c1` yielded an activation of -2.7%. `CCCC1CCC(=NNC(=S)NCCc2ccccc2)CC1` (stereo unspecified) gave an activation of 0.18%. `CCn1c(SCC(=O)N2CCCC2=O)nc2ccccc21` was tested, and the activation was 15.3% (active). For `O=C(Cc1cccs1)NCc1cccc(C(F)(F)F)c1`, the activation was -6.31%. For `S=C(Nc1ccc(Cl)cc1Cl)N1CCCC1`, the activation was -3.15%. `COC(=O)CSc1nnc(-c2cccnc2)o1` gave an activation of 1.04%. For `CC(=O)c1ccc(OCC(O)CN2CCN(S(=O)(=O)c3cccc(Br)c3)CC2)cc1` (stereo unspecified), the activation was 1.8%. With `Cc1ccc(OC(=O)c2ccccc2C(=O)OCC(F)(F)C(F)F)cc1` the activation was -7.85%. Molecule `CC(=O)N1c2ccc(S(=O)(=O)N3CCC(C(=O)NC4CCCC(C)C4C)CC3)cc2CC1C` (stereo unspecified) has an activation of -2.05%. For `O=C(c1ccco1)N1CCN(CCOc2ccccc2)CC1`, the activation was 16.4% (active). For `COc1ccc(/C(=N\O)c2nccc3cc(OC)c(OC)cc23)cc1OC`, the activation was 24.7% (active). `Cc1ccc(S(=O)(=O)NCc2ccc(C(=O)NC3CCC(C)CC3)cc2)cc1` (stereo unspecified) gave an activation of -3.68%. `COc1ccc(CN2CC(C(=O)NCCN3CCN(c4ccccc4F)CC3)CC2=O)cc1` (stereo unspecified) gave an activation of -3.29%. Work on `Cc1ccc(NC(=O)CSc2nnc(CNC(=O)c3ccccc3F)o2)cc1` yielded an activation of -0.39%. For `C/C(=N\NC(=O)COc1c(C)cccc1C)c1cccs1`, the activation was 14.4% (active). `NC(=O)c1ccc(CN2CCC(Cc3ccccc3)CC2)cc1` showed an activation of -5.52%. `CCn1c(SCC(=O)N/N=C/c2ccccc2OCC(=O)O)nnc1-c1ccc(C(C)(C)C)cc1` was tested, and the activation was 6.89%. `COc1ccc(-c2ccc(CN3C(C(C)C)C(=O)N(Cc4cn(CC5CCCCC5)nn4)CCS3(=O)=O)cc2)cn1` (stereo unspecified) gave an activation of -1.52%. In the case of `Cc1ccc(C(=O)N/C(=C/c2cccs2)C(=O)NCC2CCCO2)cc1` (stereo unspecified), the activation was 6.31%. `Cc1ccc2cc(CN(c3ccc(C)c(C)c3)S(C)(=O)=O)c(=O)[nH]c2c1` showed an activation of -0.92%. For `Cn1c(=NC(=O)c2cnccn2)sc2ccccc21`, the activation was -2.18%. `O=C(NCCS(=O)(=O)N1CCN(c2ccc(F)cc2)CC1)c1ccc2c(c1)OCO2` showed an activation of 5.83%. `C=CCNC(=O)C12CC3CC(C1)CC(C(=O)NCC=C)(C3)C2` gave an activation of -0.48%. `O=C(CN(Cc1ccc(Br)cc1)S(=O)(=O)c1ccccc1)NCc1ccncc1` gave an activation of -1.63%. For `COCCN(CCOC)S(=O)(=O)NC[C@H]1O[C@@H](n2cnc3c(N)ncnc32)[C@H](O)[C@@H]1O`, the activation was 4.4%. With `CC(C)c1cc(C(=O)O)on1` the activation was 16.1% (active). `Cn1c2c(c(=O)n(C)c1=O)C1c3ccccc3OCC1C(C)(C)O2` (stereo unspecified) gave an activation of -0.33%. `Cc1ccc(NC(=O)CN(C)Cc2ccc(F)cc2)c([N+](=O)[O-])c1` gave an activation of 1.68%. With `COc1ccc(NC(=O)C(NC(C)=O)C(=O)NCc2ccccc2Cl)cc1` (stereo unspecified) the activation was -1.72%. In the case of `Cc1cc(C(=O)OCC(=O)N2C(C)CCCC2C)c2ccccc2n1` (stereo unspecified), the activation was 5%. In the case of `COCCCN(C(=O)CSCc1ccc(C)cc1)c1c(N)n(Cc2ccccc2)c(=O)[nH]c1=O`, the activation was 7.86%. With `Nc1cc(C(=O)N2CCN(c3ccccc3Cl)CC2)ccc1N1CC2CC(C1)c1cccc(=O)n1C2` (stereo unspecified) the activation was 17.7% (active). With `O=C(CCCCCn1c(=S)[nH]c2ccsc2c1=O)NC1CCCCC1` the activation was 2.92%. Molecule `O=C(Nc1ccc2sc3ccccc3c(=O)c2c1)c1ccccc1Cl` has an activation of -3.04%. Work on `CSc1ncnc2c1ncn2CCCNCc1ccco1` yielded an activation of 5.16%. Work on `COC(=O)c1ccc(NS(=O)(=O)c2cc3c4c(c2)C(C)C(=O)N4CCC3)cc1` (stereo unspecified) yielded an activation of 2.55%. `O=C1CCc2cc(S(=O)(=O)N3CCC(C(=O)NCc4ccccc4Cl)CC3)ccc2N1` was tested, and the activation was 19.6% (active). With `CC1(C)CC(=O)C=C(c2ccccc2CO)C1=O` the activation was 3.89%.
